# According to PubChem BioAssay (NCATS):
# Records with an inconclusive call do not appear. A call without a number means that no potency is given here. The source made the active and inactive calls. Unless noted, calls follow the shape of the dose curve; as a rule, active = well fitted curve in the direction sought with a large enough effect; inconclusive = small, poorly fitted or top-dose-only effect, or another doubt; inactive = no such curve, though single readings can be large; an effect the other way counts as inactive or inconclusive. Numbered stars: 1 amine (or outer) side, 2 acyl side, 3 side chain; on linkers, the order of the positions; unused ones are H or OH. Square brackets hold non-standard residues; d marks the D form. Peptide text beside a SMILES is read from it. X1 = CCCCCCCCCC(=O)[C@H](C(=O)[*:2])[C@@H]1CNC(=O)[C@@H](N[*:1])CS1
# Assays:
# [1] = qHTS for ATAD5 Agonist screened against the NCATS CANVASS Library (AID 1347367);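 also: luciferase reporter driven by ATAD5 which rises upon DNA damage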
# In short: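 HEK293T cells stably carrying an ATAD5-controlled luciferase reporter (2000 cells/well) attached for 5 hr, then received compounds in an 11-point series for 16hr at 37C. Luminescence was read after a 30 min room-temperature reagent step.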
# [2] = G06 Cancer Cell Toxicity qHTS against the NCATS CANVASS Library (AID 1347368); also: nearly all actives have a fitted effect of over 60% in size; also: potency is read from the fitted curve at half-maximal effect
# In short: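 Cells were plated at 500 per well, then compounds were added over an 11-point range. After 72 hr at 37C, CellTiterGlo was added and luminescence measured as ATP content.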
# [3] = qHTS for Antimalaria activity screened against the NCATS CANVASS Library (AID 1347380); also: nearly all actives have a fitted effect of over 40% in size; also: potency is read from the fitted curve at half-maximal effect;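 as to activity change, negative = inhibition: Plasmodium falciparum strain Dd2 asexual parasites grown in red blood cells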
# In short: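 Compounds are titrated over 11 concentrations onto Dd2 parasite cultures (0.3% parasitemia, 2.5% hematocrit). Growth over 72 h at 37C in low oxygen is measured as SYBR Green DNA fluorescence after lysis.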
# [4] = qHTS for activators of Nrf2/ARE signaling pathway screened against the NCATS CANVASS Library (AID 1347391); also: nearly all actives have a fitted effect of over 60% in size; also: potency is read from the fitted curve at half-maximal effect
# In short: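 Beta-lactamase reporter signal, read as 460 and 530 nm emission under 405 nm excitation after 2 h CCF4 loading, reflected ARE activation in HepG2 cells treated 16 h with an 11-point series.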
# [5] = qHTS for inhibitors of ER calcium dysfunction: SERCaMP assay screened against the NCATS CANVASS Library (AID 1347393); also: nearly all actives have a fitted effect of over 40% in size; also: potency is read from the fitted curve at half-maximal effect;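 as to activity change, negative = inhibition: lower secreted reporter signal means inhibitor of ER calcium depletion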
# In short: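 SH-SY5Y GLuc-SERCaMP, 1000 cells/well, 4 h attach; cpd 16 h, 37C/5% CO2; thapsigargin (added as 6x 600 nM) 4 h; coelenterazine; luminescence. Reduced reporter release = ER Ca stabilization.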
# [6] = Vero-766 cells viability qHTS against the NCATS CANVASS Library: Counterscreen for Zika virus inhibition assay (AID 1347394); also: nearly all actives have a fitted effect of over 60% in size; also: potency is read from the fitted curve at half-maximal effect
# In short: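 Uninfected Vero 766 (African green monkey) cells, 1000/well, attached overnight, then exposed 72 h at 37C to compounds (11-point qHTS). Viability read by CellTiter-Glo luminescence; media-only wells served as 100% inhibition.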
# [7] = Redox Reaction Profiling qHTS: Assay Interference Panel against the NCATS CANVASS Library (AID 1347401)
# In short: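 Fluorescence read-out (525 nm excitation, 598 nm emission) at time zero and after 15 min in the dark tracked resorufin formation. Mix: 5 uM resazurin, 200 uM DTT, HEPES pH 7.3 buffer with NaCl.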
# [8] = HEK293 12hr Apoptosis Induction qHTS against the NCATS CANVASS Library (AID 1347361)
# In short: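 Read-out: Caspase-Glo 3/7 luminescence (DEVD substrate), 15 min RT. Preceded by 12 h compound exposure of HEK293, 500 cells/well, 11-pt qHTS titration; doxorubicin titration as control.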
# [9] = qHTS for Hypoxia signaling pathway (HIF-1) agonists against the NCATS CANVASS Library (AID 1347375)
# In short: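 Cells plated and rested 5 h, compounds pinned in DMSO across 11 concentrations, incubated 17 h at 37C, loaded with CCF4-AM for 2 h, fluorescence read at 460 and 530 nm, then CellTiter-Glo luminescence measured for viability and normalization.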
# [10] = target: Phospholipid hydroperoxide glutathione peroxidase GPX4 (Homo sapiens) (UniProt P36969); assay: Primary qHTS Assay for Inhibitors of Recombinant Selenoprotein Glutathione Peroxidase 4 (GPX4) (AID 1845192); conditions: outcome: dose series up to 50 µM unless noted; also: nearly all actives have a fitted effect of over 65% in size
# Phospholipid hydroperoxide glutathione peroxidase GPX4 (Homo sapiens), sequence (P36969 whole entry, looked up): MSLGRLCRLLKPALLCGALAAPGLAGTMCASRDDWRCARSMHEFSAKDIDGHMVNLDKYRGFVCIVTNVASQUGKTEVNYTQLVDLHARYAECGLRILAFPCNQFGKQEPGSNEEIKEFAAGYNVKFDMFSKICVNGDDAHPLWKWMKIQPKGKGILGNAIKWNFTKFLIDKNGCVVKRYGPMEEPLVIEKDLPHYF
# In short: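 Steps: GPX4 plus compound, 30 min RT; add GR/GSH/NADPH master mix; start with cumene hydroperoxide; read 340/450 nm fluorescence at 0 and 15 min. Finals were 200 nM GPX4, 1 mM GSH, 0.5 mM CHP, 0.5 mM NADPH, 100 nM GR.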
# [11] = qHTS drug screen for cell cycle checkpoint inhibitors in PARPi-resistant BRCA-mutant ovarian cancer cell lines. (AID 1963452; calls by dose curve); conditions: PEO1/OlaR viability, CellTiter-Glo luminescence, 96 h, stronger effect = lower value
# In short: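 PEO1, PEO4 and PEO1/OlaR ovarian cancer cells, 600 per well, exposed 96 h at 37C to a dilution series. Viability read by CellTiter-Glo luminescence, normalized to DMSO and empty wells; activity summarized as Z-AUC.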
# [12] = Tertiary RLuc qRT-PCR qHTS assay for Zika virus inhibitors (AID 1347169); also: top concentration of the series differs between compounds; nearly all actives have a fitted effect of over 55% in size
# In short: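 Vero cells (1,000 per well) plated overnight at 37 degrees C, treated with compound in DMSO, then infected with recombinant ZIKV-RLuc (Cambodian) at MOI 1-2 for 48-72 hrs. Live-cell Renilla luciferase substrate added; luminescence read after 1-1.5 hrs.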
# [13] = Primary qHTS for small molecule stabilizers of the endoplasmic reticulum resident proteome: Secreted ER Calcium Modulated Protein (SERCaMP) assay (AID 1508630)
# In short: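 The SH-SY5Y reporter protocol was run at 3 concentrations up to 38.3 uM (primary) or 11 concentrations (follow-up): 16 h compound, 100 nM thapsigargin for 4 h, then extracellular luciferase luminescence.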
# [14] = target: Glucocorticoid receptor (Homo sapiens) (UniProt P04150); assay: GR-GFP Redistribution (AID 450;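 active = compounds whose dose series gives a full or clear partial fitted curve of increased nuclear translocation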; also: potency is read from the fitted curve at half-maximal effect); conditions: U2OS GR-GFP nuclear translocation, laser cytometry, 2 h
# Glucocorticoid receptor (Homo sapiens), sequence (P04150 whole entry, looked up, the tested form may be a part): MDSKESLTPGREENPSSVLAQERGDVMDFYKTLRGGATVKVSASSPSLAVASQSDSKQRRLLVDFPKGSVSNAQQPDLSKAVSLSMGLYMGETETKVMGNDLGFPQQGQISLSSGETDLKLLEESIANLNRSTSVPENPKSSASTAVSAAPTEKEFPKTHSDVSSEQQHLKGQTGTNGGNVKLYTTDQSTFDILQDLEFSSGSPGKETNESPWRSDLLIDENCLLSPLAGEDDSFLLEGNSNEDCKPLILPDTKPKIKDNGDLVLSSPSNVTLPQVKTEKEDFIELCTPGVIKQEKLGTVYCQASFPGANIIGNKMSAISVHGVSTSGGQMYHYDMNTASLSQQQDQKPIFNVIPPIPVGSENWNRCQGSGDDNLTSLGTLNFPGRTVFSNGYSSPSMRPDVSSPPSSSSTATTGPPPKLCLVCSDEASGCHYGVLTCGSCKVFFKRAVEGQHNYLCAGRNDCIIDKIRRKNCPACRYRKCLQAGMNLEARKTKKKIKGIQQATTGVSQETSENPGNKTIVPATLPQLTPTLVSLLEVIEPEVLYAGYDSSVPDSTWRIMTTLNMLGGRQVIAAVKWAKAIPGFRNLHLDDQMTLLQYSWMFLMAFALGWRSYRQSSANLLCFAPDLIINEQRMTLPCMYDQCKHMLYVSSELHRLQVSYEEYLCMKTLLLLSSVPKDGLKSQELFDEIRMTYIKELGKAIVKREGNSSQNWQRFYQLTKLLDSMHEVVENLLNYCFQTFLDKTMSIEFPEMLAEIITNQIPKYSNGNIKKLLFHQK
# [15] = target: Glucocorticoid receptor (Homo sapiens) (UniProt P04150); assay: GR-EFC Redistribution (AID 451; calls by dose curve; also: potency is read from the fitted curve at half-maximal effect); conditions: CHO-K1 GR-EFC translocation, beta-gal luminescence, 2 h
# In short: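 CHO-K1 cells expressing nuclear EA and GR-ED fragments of b-gal; compounds titrated up to 46 uM final, 2 h at 37 C. GR nuclear translocation read as complemented b-gal luminescence after 1 h RT detection.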
# [16] = target: Mitogen-activated protein kinase 10 (Mus musculus) (UniProt Q61831); assay: JNK3 AlphaScreen Assay (AID 530; active = well fitted curve in either direction with a large enough effect, not every such curve was filed as active;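 also: kinase came from lysate of stimulated human HepG2 cells; signal reports phosphorylation of biotinylated GST-cJun 1-79 at Ser73 with 10 µM ATP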)
# In short: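 Activity was read by AlphaScreen after JNK3-containing HepG2 lysate (cytokine pre-activated) phosphorylated biotinylated GST-cJun with 10 uM ATP at room temperature. Phospho-Ser73 cJun antibody with Protein-A acceptor beads provided detection.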
# [17] = target: DNA dC->dU-editing enzyme APOBEC-3G (Homo sapiens) (UniProt Q9HC16); assay: qHTS for inhibitors of Vif-A3G interactions: Validation (AID 588379)
# DNA dC->dU-editing enzyme APOBEC-3G (Homo sapiens), sequence (Q9HC16 whole entry, looked up): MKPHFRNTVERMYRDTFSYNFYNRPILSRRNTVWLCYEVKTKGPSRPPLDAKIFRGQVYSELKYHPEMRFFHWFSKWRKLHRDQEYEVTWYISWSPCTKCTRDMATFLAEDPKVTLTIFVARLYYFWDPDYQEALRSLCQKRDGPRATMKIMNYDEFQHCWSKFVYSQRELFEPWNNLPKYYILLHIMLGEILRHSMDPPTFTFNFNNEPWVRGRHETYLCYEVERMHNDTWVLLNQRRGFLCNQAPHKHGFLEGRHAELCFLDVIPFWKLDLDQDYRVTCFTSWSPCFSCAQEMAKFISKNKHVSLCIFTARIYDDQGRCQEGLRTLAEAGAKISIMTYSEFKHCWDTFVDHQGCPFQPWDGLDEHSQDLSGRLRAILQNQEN
# In short: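 Yellow fluorescence (Ex 488, Em 500-530) of Vif-coexpressing HeLa A3G-eYFP cells, scanned by Acumen cytometer, reports blocked A3G degradation. Cells plated at 700/well overnight at 37 deg C before compound addition, then a further overnight compound incubation at 37 deg C.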
# [18] = qHTS Assay for Lipid Storage Modulators (AID 1519; calls by dose curve); conditions: Drosophila S3 cells, BODIPY lipid droplet/cell ratio, laser cytometry, cells loaded with oleic acid; for activity change, negative = inhibition: at 57.5 µM (top of the series)
# In short: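 Cells seeded at 5,000 per well were treated with compounds over a concentration series and loaded with oleic acid (400 uM, as added). Lipid droplet fluorescence (488 nm excitation, 500-530 nm channel) was read by laser-scanning cytometry and normalized to 20 uM Triacsin C.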
# [19] = measured here: cell count channel max response
# [20] = measured here: lipid channel max response
structure (smiles),measurement,setting,value
C[C@@H]1O[C@@H](Oc2c(-c3ccc(O)cc3)oc3cc(O)cc(O)c3c2=O)[C@H](O)[C@H](O)[C@H]1O,Potency,[1],inactive
same,Potency,[2],inactive
same,Potency,[3],inactive
same,Potency,[4],inactive
same,Potency,[5],inactive
same,Potency,[6],inactive
same,Potency,[7],inactive
C[C@@H]1C(=O)[C@]23CC[C@H]1C[C@]21O[C@H]2C(C)(C)C=CC(=O)[C@@]23COC1=O,Potency,[8],inactive
same,Potency,[2],inactive
same,Potency,[9],inactive
same,Potency,[7],inactive
CC1(C)CC[C@]2(C(=O)O)CC[C@]3(C)C(=CC[C@@H]4[C@@]5(C)C[C@@H](O)[C@H](O)C(C)(C)[C@@H]5CC[C@]43C)[C@@H]2C1,Potency,[1],inactive
same,Potency,[2],inactive
same,Potency,[4],inactive
same,Potency,[10],inactive
same,Z-AUC,[11],1.45 (inactive)
same,Z-AUC,[11]; measured here: PEO1 parental Z-AUC,0.722
same,Z-AUC,[11]; measured here: PEO4 Z-AUC,0.511
CN1C(=O)C2C(N=CN2C)N(C)C1=O (stereo unspecified),Potency,[8],inactive
same,Potency,[2],inactive
same,Potency,[3],inactive
same,Potency,[4],inactive
same,Potency,[5],inactive
same,Potency,[6],inactive
same,Potency,[7],inactive
C=C(C)CC[C@H](Cc1c(O)cc(O)c2c1O[C@H](c1ccc(O)cc1O)CC2=O)C(=C)C,Potency,[1],inactive
same,Potency,[2],inactive
same,Potency,[3],0.0059 µM (active)
same,Potency,[5],30.5 µM (active)
same,Potency,[6],23.4 µM (active)
same,Potency,[7],inactive
CN1CCc2cc3c(c4c2[C@H]1[C@@H](O)c1ccccc1-4)OCO3,Potency,[8],inactive
same,Potency,[9],inactive
same,Potency,[4],20.9 µM (active)
same,Potency,[5],34.3 µM (active)
same,Potency,[6],inactive
CCCCCCCCCC(=O)[C@@H]1C(=O)N[C@@H](CC(C)C)C(=O)N[C@H](C)C(=O)N2CCC[C@H]2C(=O)N[C@@H](C(C)C)C(=O)N[C@H]2CS[C@H]1CNC2=O (cyclo(L[dA]PV[X1])),Potency,[8],inactive
same,Potency,[1],inactive
same,Potency,[9],inactive
same,Potency,[3],0.0033 µM (active)
same,Potency,[6],inactive
C=C(C)[C@@H]1CC[C@]2(C)CC[C@]3(C)[C@H](CC[C@@H]4[C@@]5(C)CC[C@H](O)C(C)(C)[C@@H]5CC[C@]43C)[C@@H]12,Potency,[8],inactive
same,Potency,[1],inactive
same,Potency,[2],inactive
same,Potency,[9],inactive
same,Potency,[3],inactive
same,Potency,[4],inactive
same,Potency,[5],inactive
O=C(O)CC1OCc2c(O)cccc21 (stereo unspecified),Potency,[1],inactive
same,Potency,[2],inactive
same,Potency,[3],inactive
same,Potency,[4],inactive
same,Potency,[5],inactive
same,Potency,[6],inactive
same,Potency,[7],inactive
O=C1CC(c2cc(O)cc(O)c2)Oc2cc(O)ccc21 (stereo unspecified),Potency,[1],inactive
same,Potency,[3],inactive
same,Potency,[5],8.6 µM (active)
C/C=C/C[C@@H](C)[C@@H](O)[C@H]1C(=O)N[C@@H](CC)C(=O)N(C)CC(=O)N(C)[C@@H](CC(C)C)C(=O)N[C@@H](C(C)C)C(=O)N(C)[C@@H](CC(C)C)C(=O)N[C@@H](C)C(=O)N[C@H](C)C(=O)N(C)[C@@H](CC(C)C)C(=O)N(C)[C@@H](CC(C)C)C(=O)N(C)[C@H](C(C)C)C(=O)N1C,Potency,[10],inactive
O=Cc1ccc2n1C[C@@]1(C[C@H](O)[C@H](O)CO1)OC2,Potency,[1],inactive
same,Potency,[2],inactive
same,Potency,[9],inactive
same,Potency,[4],inactive
same,Potency,[6],inactive
Cc1ccc(-c2nnc(Nc3ccc(O)cc3)c3ccccc23)cc1S(=O)(=O)NC(C)(C)CO,Potency,[12],inactive
CC12C[C@]3(O)O[C@@H](O1)[C@]1(COC(=O)c4ccccc4)[C@@H]3CC21OC1OC(CO)C(O)C(O)C1O (stereo partly specified),Potency,[9],inactive
same,Potency,[3],inactive
same,Potency,[4],inactive
CCCCCCCCCCCCCCC[C@H](O)C[C@@H](O)C[C@@H](O)C[C@@H](O)C[C@@H](O)C[C@H]1CC=CC(=O)O1,Potency,[2],2.64 µM (active)
same,Potency,[3],3.75 µM (active)
same,Potency,[4],inactive
same,Potency,[5],inactive
same,Potency,[6],5.24 µM (active)
same,Potency,[7],inactive
Cc1ccc(/C=C2/CNC/C(=C\c3ccc(C)cc3)C2=O)cc1,Potency,[13],inactive
COc1ccc(/C=C\C(=O)Nc2ccccc2C(=O)O)cc1OC,Potency,[14],> 46 µM (inactive)
same,Potency,[15],> 46 µM (inactive)
same,Potency,[16],inactive
same,Potency,[17],inactive
N[C@H](C(=O)O)c1nn[nH]n1,Potency,[14],> 46 µM (inactive)
same,Potency,[15],> 46 µM (inactive)
same,Potency,[16],inactive
same,"activity change, negative = inhibition",[18],1.12% (inactive)
same,max response,[18]; [19],-0.925%
same,max response,[18]; [20],-0.771%
same,Potency,[17],inactive
same,Potency,[13],inactive
C/C=C1/CC[C@@H]2c3[nH]c4ccccc4c3CCN2C1,Potency,[2],inactive
same,Potency,[5],19.3 µM (active)
same,Potency,[6],inactive
O=C(O)COc1ccc(OCCNC[C@H](O)COc2ccccc2)cc1,Potency,[13],inactive
CCCCCCCCCCCCC(O)C(=O)O (stereo unspecified),"activity change, negative = inhibition",[13],56.7% [at 3.88 µM] (inactive)
O[C@@H](c1ccccc1)C1CCN(CCc2ccccc2)CC1,Potency,[14],> 46 µM (inactive)
same,Potency,[15],> 46 µM (inactive)
same,Potency,[16],inactive
same,"activity change, negative = inhibition",[18],3% (inactive)
same,max response,[18]; [19],5.72%
same,max response,[18]; [20],10.3%
same,Potency,[17],inactive
same,Potency,[13],inactive
CCCCCCCCCCCCCCCCOC[C@H](COP(=O)([O-])OCC[N+](C)(C)C)OC(=O)NC,"activity change, negative = inhibition",[13],5.26% [at 3.88 µM] (inactive)
